The source of these data is PubChem BioAssay AID602468 (The Scripps Research Institute Molecular Screening Center, 2012).

For this assay, the system named is MBM. Kind of assay: selectivity across cysteine-reactive proteome – gel-based competitive ABPP, fluorescence, MBM, Neuro-2A, selectivity assay for PME-1 inhibitor project, late-stage follow-up (AID 602468). Conditions: MBM or Neuro-2A, in vitro, at 10 µM, active compounds read low.

A number with no mark means an inactive call. How the calls were made is not given here.

For `CC[C@@]1(c2ccc(C)cc2)C(=O)N(C(=O)OC(C)C)N1C(=O)OC(C)C`, the number of anti-targets inhibited is 0.
